D1 antag = antagonists of human D1 dopamine receptor | P21728 | HEK293 TREx D1 cells, calcium flux, dopamine EC80; stronger effect = lower value | activity change, negative = inhibition, % at 10 µM | 360,000 tested, 3.2% active; in the data active = activity change below about -30%; note: % is set by controls: 0 for no effect and ±100 for the full control effect
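Kinetic fluorescence of a calcium dye serves as the read-out. D1-expressing Hek293 Trex cells, induced overnight at 30 C, are exposed to compound for 180 s before an EC80 dopamine addition, then read 180 s further.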
D1 potentiator = human D1 dopamine receptor positive modulation; P21728; HEK293 TREx D1 cells, calcium flux, dopamine EC20 potentiation; potentiation, % at 10 µM; 360,000 tested, 0.036% active; in the data active = potentiation above about 30%; note: 0% is about no effect
D1 ag = activates the human D1 dopamine receptor; AID 504660; HEK293 T-REx D1 cells, calcium flux, agonist mode; P21728; activation, % at 2 µM; 360,000 tested, 1% active; note: 0% is about no effect
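Agonism was scored from calcium flux recorded over 180 s (1 read/s) after pintool compound addition, following a 10-cycle baseline. Cells were inducible force-coupled HEK293 TREx D1, plated overnight at 30 C and loaded with no-wash calcium dye.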
TRHR agonist = activates the human TRH receptor; P34981; TRHR cells, calcium flux fluo-8, FDSS agonist mode; activation, % at 2 µM; 360,000 tested, 0.18% active; AID 493084; note: 0% is about no effect
Target sequence (P34981 whole entry, looked up): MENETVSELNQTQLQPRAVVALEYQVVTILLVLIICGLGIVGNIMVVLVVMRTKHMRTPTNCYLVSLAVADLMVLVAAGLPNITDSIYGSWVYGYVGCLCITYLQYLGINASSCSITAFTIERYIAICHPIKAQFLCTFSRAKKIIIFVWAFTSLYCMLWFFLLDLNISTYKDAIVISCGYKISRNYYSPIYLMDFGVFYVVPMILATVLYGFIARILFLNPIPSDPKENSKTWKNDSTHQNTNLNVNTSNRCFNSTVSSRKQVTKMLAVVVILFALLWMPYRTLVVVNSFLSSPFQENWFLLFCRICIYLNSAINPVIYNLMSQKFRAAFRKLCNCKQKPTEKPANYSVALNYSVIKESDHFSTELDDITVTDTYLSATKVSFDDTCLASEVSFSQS
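Steps: seed TRHR cells overnight; add fluo-8 no-wash Ca dye, RT 30 min–1.5 h; record 10 s baseline; pin-transfer compounds; monitor fluorescence 1 cycle/s for the agonist window. Calcium increases flag candidate agonists.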
TRHR PAM = allosterically enhances the human TRH receptor; P34981; 360,000 tested, 0.66% active; TRHR cells, fluo-8 calcium fluorescence, EC20 TRH enhancement; AID 493056; enhancement, % at 2 µM; in the data active = enhancement above about 30%; note: 0% is about no effect
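Enhancer read-out: after compound pinning and an initial kinetic agonist-mode read, an EC20 of TRH (10 nM final) was injected and fluo-8 calcium signal (Ex 480/Em 530) followed at 1 s/cycle for 100 cycles in TRHR-expressing cells.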
Numbers without * were called inactive; . = not tested or not shown; ! = a repeat was not active. Hits are enriched below; roughly 4.7% of the tested compounds scored in any of these assays. Cut-off read from the data, not from the text of the source, unless noted: active = activation above about 30%; inactive = the rest.

SMILES	D1 antag	D1 potentiator	D1 ag	TRHR agonist	TRHR PAM
CCOc1ccc(-n2c(=O)[nH]cc(C(=O)N3CCCc4ccccc43)c2=O)cc1	-0.7	-0.3	1.0	-0.1	-0.8
COc1ccc(/C=N/n2c(-c3cc(C)[nH]n3)n[nH]c2=S)cc1	-0.6	3.5	2.1	-0.9	1.2
CCOc1ccc(NS(=O)(=O)c2ccc3[nH]c4c(c3c2)CCCC4)cc1	-51.5*	1.4	-0.4	0.0	5.7
Cc1ccc(-c2nnc(Nc3cccc(Br)c3)c3ccccc23)cc1S(=O)(=O)N1CCN(C)CC1	-2.4	-5.3	1.0	0.2	-0.7
NC(N)=NN=C1CCC(c2ccccc2)CC1 (stereo not given)	6.6	36.9*	2.5	1.1	21.3
Cc1ccccc1Nc1nnc(SCc2cc(=O)n3ccsc3n2)s1	-54.1*	8.2	4.6	-0.2	8.2
CCN1C(=O)/C(=C\N2CCN(C(=O)c3ccco3)CC2)SC1=S	6.2	-1.4	4.4	1.2	0.2
COc1ccc(CNc2nc3ccccc3n2C)c(OC)c1	-40.2*	-4.4	11.8	-0.9	-5.0
CCOC(=O)c1ccc(NC(=O)CN2C(=O)COc3ccc(Cl)cc32)cc1	-11.1	-5.3	-0.6	1.5	-5.0
COc1cc(SC)ccc1C(=O)N1CCn2c3c(c4cc(C)ccc42)CCCC31 (stereo not given)	1.9	0.5	-0.7	5.3	0.4
COc1ccccc1OCCSc1nc2ccccc2c(=O)[nH]1	-41.2*	-10.5	-0.4	0.7	9.6
COc1ccc2c(Sc3ccccc3)c(C(=O)NCc3ccc(OC(C)C)cc3)[nH]c2c1	-3.7	-1.6	1.0	0.1	-1.6
COc1ccc(CN2CCN(CC(O)Cn3c4ccccc4c4ccccc43)CC2)cc1 (stereo not given)	-93.5*	-5.8	23.4	0.9	5.4
CCOC(=O)c1c(-c2ccccc2)csc1NC(=O)c1nc(SCC)ncc1Cl	-10.5	-1.1	4.8	0.7	-0.8
CCOC(=O)c1c(Nc2ccc(C)c(C)c2)nnc(-c2ccccc2)c1-c1ccccc1	9.8	-0.7	1.5	-0.4	-5.8
CCCn1c(=O)sc2cc(NC(=O)COc3ccc(Cl)cc3)ccc21	-23.2	-0.6	21.8	-0.3	3.4
N#Cc1cc([N+](=O)[O-])ccc1N1CCN(c2ccccc2O)CC1	-30.2*	-13.0	24.0	0.8	-3.6
Cc1ccc(NC(=O)CSc2ccc(C(N)=O)cc2[N+](=O)[O-])cc1C	.	1.2	-2.3	-0.4	-3.5
COc1cccc(NC(=O)CNC(=O)Cn2c(C)cc3ccccc3c2=O)c1	9.7	0.6	1.1	-0.1	3.0
CC(=O)C1=C(c2ccc(F)cc2)N(C(C)=O)n2c(nnc2C2CCCCC2)S1	.	-0.5	3.2	0.1	0.6
CCc1ccc2occ(CC(=O)Nc3ccc(OC)c(Cl)c3)c2c1	-4.9	-0.2	-2.8	1.3	16.7
S=C(Nc1cccnc1)NC1CC2CCC1C2 (stereo not given)	-33.7*	-3.4	17.5	2.6	5.3
Cc1cc(C)c(NC(=O)CCS(=O)(=O)c2cc3c(cc2Cl)NC(=O)CO3)c(C)c1	-18.6	-5.3	0.4	0.1	-1.3
CC(=O)Nc1ccc(OS(=O)(=O)c2ccc(C(C)(C)C)cc2)cc1	-55.9*	-6.7	9.6	-3.3	-9.9
CN(C)c1ccc(NC(=O)Nc2ccc3snnc3c2)cc1	-47.7*	-6.5	16.3	0.8	-8.4
SMILES	D1 antag	D1 potentiator	D1 ag	TRHR agonist	TRHR PAM
Cn1nc(-c2ccccc2)c(C#N)c1Sc1cccc(Cl)c1	-22.4	-3.6	88.3*	-1.8	15.4
NC1=NC(=O)/C(=C/c2ccc(OCC(=O)O)cc2)S1	-3.2	-0.1	4.2	0.3	-2.9
CCOC(=O)Cn1c(=O)oc2cc(S(=O)(=O)N3CCN(c4ccc(C(C)=O)cc4)CC3)ccc21	-42.7*	-4.6	9.3	0.9	5.0
CCOC(=O)Cn1c(=O)n(C2CCCCC2)c2nc(-c3ccc(CC)cc3)nc(C(N)=O)c21	10.1	0.4	0.1	0.1	-5.0
COc1ccc(NS(=O)(=O)c2cccc(NC(=O)c3ccccn3)c2)cc1	-8.6	-5.3	12.7	-0.2	-0.8
CCCCN(C)C(=O)CN1C(=O)CCn2nc(-c3cn(C)c4ccccc34)cc21	1.4	0.9	0.5	-0.1	1.4
O=C(NCc1ccccc1Cl)NCc1noc2ccccc12	-2.0	-3.7	1.1	0.1	-0.3
CCN(c1ccccc1)S(=O)(=O)c1cc(C(=O)Nc2ccc(Br)cc2)ccc1F	-36.8*!	-2.8	7.4	1.4	-7.6
CC(=O)Nc1ccccc1-c1nc2ccccc2n(CC(=O)Nc2cccc(C)c2C)c1=O	0.4	-3.4	3.5	-0.3	-1.9
O=C(N/N=C/c1cc(Br)ccc1O)c1ccccc1Cl	-41.9*	-4.6	2.2	-0.4	5.9
COc1cccc(OCc2nc(-c3ccc(Br)o3)no2)c1	-9.1	-0.3	8.9	-0.2	0.1
COc1ccc(-n2ncc(C(=O)N3CCN(c4cc(C)ccc4C)CC3)c2C2CCN(C(=O)OC(C)(C)C)CC2)cc1	-31.0*	-5.8	1.0	0.5	3.5
O=C(COc1ccccc1)NCCS(=O)(=O)N1CCN(c2ccccc2)CC1	-35.4*	-9.2	0.3	-0.3	0.1
COc1ccc(CN(Cc2ccco2)c2cnc(S(C)(=O)=O)nc2C(=O)Nc2ccc(F)cc2)cc1	1.7	1.8	2.6	-0.3	3.0
O=C(Nc1ccc(-c2nc3ccccc3s2)cc1)c1cc(-n2cnnc2)ccc1Cl	-41.7*	-12.7	7.4	2.8	0.1
CSCCC(NC(=O)COc1ccccc1)C(=O)N(C)Cc1ccc(Cl)cc1Cl (stereo not given)	10.3	-6.8	14.7	0.0	-6.2
Cc1ccc(NC(=O)c2c(NC(=O)C(F)(F)F)sc3c2CCCCC3)cc1	-42.1*	-2.4	31.8*	1.9	9.3
O=C(CCn1cccc1)N1CCc2ccccc21	-30.9*	-6.0	-1.5	0.2	0.7
O=C(CCc1ccccc1)NC1CC(=O)N(c2cccc(F)c2)C1 (stereo not given)	.	0.7	-1.3	0.3	36.9*
COc1ccc(CNC(=O)C2CCN(c3nc4ccc(C)cc4[nH]3)CC2)cc1	-0.9	6.7	37.6*	-0.4	-2.0
COc1ccccc1/C=C/C=C1\Oc2c(ccc(O)c2CN2CCN(CCO)CC2)C1=O	-30.8*	0.5	114.3*	25.0	-4.2
Cc1c(NC(=O)/C=C/c2ccc(S(=O)(=O)N3CCOCC3)cc2)c(=O)n(-c2ccccc2)n1C	-8.1	-0.6	0.6	0.5	33.7*

Assay outcomes from PubChem.
